# Test results from the supplement of paper PMC8975748.
# Structures can show the parent of a compound that is named as a salt.
# System: Saccharomyces cerevisiae BY4741 SeMeCo community
# Experiment: z-score of prototroph abundance vs DMSO median; higher = larger share of this subpopulation than in DMSO controls
# Conditions: 10 µM; 24 h; SM minimal medium; subpopulation (auxotrophy): Prototroph
# Protocol: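 Fluorescent four-plasmid SeMeCo (self-establishing metabolically cooperating S. cerevisiae BY4741 community; plasmids pH-mRuby2, pL-mWasabi, pU-eCFP, pM-TagRFP657) was grown 24 h in minimal SM medium with each Selleck FDA-approved drug at 10 µM in 384-well plates. Cells were fixed and imaged by high-content confocal microscopy. For each auxotrophic subpopulation (and the prototroph), a z-score gives the deviation from the DMSO vehicle-control population median.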
row,SMILES,z-score of prototroph abundance
1,CCN[C@@H]1C[C@H](N)[C@@H](O[C@H]2OC(CN)=CC[C@H]2N)[C@H](O)[C@H]1O[C@H]1OC[C@](C)(O)[C@H](NC)[C@H]1O [Netilmicin Sulfate],-0.66
2,CC(N)C12CC3CC(CC(C3)C1)C2 (stereo not given) [Rimantadine],-1.12
3,COc1ccc2c(c1)c(CC(=O)O)c(C)n2C(=O)c1ccc(Cl)cc1 [Indomethacin],0.27
4,CC1(C)S[C@@H]2[C@H](NC(=O)[C@H](NC(=O)N3CCN(S(C)(=O)=O)C3=O)c3ccccc3)C(=O)N2[C@H]1C(=O)O [Mezlocillin Sodium],0.2
5,Cc1ccnc(NS(=O)(=O)c2ccc(N)cc2)n1 [Sulfamerazine],-1.15
6,Nc1nc(N)c2nc(-c3ccccc3)c(N)nc2n1 [Triamterene],3.28
7,C[C@@H]1CC(=O)NN=C1c1ccc(NN=C(C#N)C#N)cc1 [Levosimendan],-0.07
8,CN[C@@H]1[C@H](O)[C@H](NC)[C@H]2O[C@@]3(O)C(=O)C[C@@H](C)O[C@H]3O[C@@H]2[C@H]1O [Spectinomycin 2HCl],-0.2
9,CO[C@H]1C[C@@H]2CC[C@@H](C)[C@@](O)(O2)C(=O)C(=O)N2CCCC[C@H]2C(=O)O[C@H]([C@H](C)C[C@@H]2CC[C@@H](OCCO)[C@H](OC)C2)CC(=O)[C@H](C)/C=C(\C)[C@@H](O)[C@@H](OC)C(=O)[C@H](C)C[C@H](C)/C=C/C=C/C=C/1C [Everolimus (RAD001)],-18.1
10,CCCCCOc1ccccc1/C(=C\SC)n1ccnc1 [Neticonazole Hydrochloride],-8.79
11,COC(=O)C1=C(C#N)NC(C)=C(C(=O)OC(C)C)C1c1cccc([N+](=O)[O-])c1 (stereo not given) [Nilvadipine],0.22
12,Cc1c(OCC(F)(F)F)ccnc1C[S@@+]([O-])c1nc2ccccc2[nH]1 [Dexlansoprazole],0.34
13,CN(C)CCOc1ccc(/C(=C(/CCCl)c2ccccc2)c2ccccc2)cc1 [Toremifene Citrate],-1.18
14,Cc1ccsc1/C=C/C1=NCCCN1C [Morantel tartrate],0.27
15,O=C(c1ccc(OCCN2CCCCC2)cc1)c1c(-c2ccc(O)cc2)sc2cc(O)ccc12 [Raloxifene],0.7
16,CCCCN1CCCCC1C(=O)Nc1c(C)cccc1C (stereo not given) [Bupivacaine HCl],0.23
17,C[C@H]1NCc2cc(-c3ccc4c(=O)c(C(=O)O)cn(C5CC5)c4c3OC(F)F)ccc21 [Garenoxacin],-0.68
18,CC(=O)[C@H]1CC[C@H]2[C@@H]3CCC4=CC(=O)CC[C@]4(C)[C@H]3CC[C@]12C [Progesterone],0.96
19,CC(C)C(=O)c1c(C(C)C)nn2ccccc12 [Ibudilast],0.24
20,O=C(O)c1cn(-c2ccc(F)cc2)c2cc(N3CCNCC3)c(F)cc2c1=O [Sarafloxacin HCl],0.01

row,SMILES,z-score of prototroph abundance
1,NC[C@H]1O[C@H](O[C@H]2[C@H](O)[C@@H](O[C@H]3O[C@H](CO)[C@@H](O)[C@H](N)[C@H]3O)[C@H](N)C[C@@H]2N)[C@H](N)C[C@@H]1O [Tobramycin],0.02
2,NCC[C@H](O)C(=O)N[C@@H]1C[C@H](N)[C@@H](O[C@H]2O[C@H](CN)[C@@H](O)[C@H](O)[C@H]2O)[C@H](O)[C@H]1O[C@H]1O[C@H](CO)[C@@H](O)[C@H](N)[C@H]1O [Amikacin hydrate],0.26
3,C[C@H]1c2cccc(O)c2C(O)=C2C(=O)[C@]3(O)C(O)=C(C(N)=O)C(=O)[C@@H](N(C)C)[C@@H]3[C@@H](O)[C@@H]21 [Doxycycline monohydrate],0.75
4,COc1ccc(C(C)=O)c(O)c1 [Paeonol],-0.25
5,CNCc1cc(-c2ccccc2F)n(S(=O)(=O)c2cccnc2)c1 [Vonoprazan Fumarate (TAK-438)],0
6,CCOC(=O)C1=C[C@@H](OC(CC)CC)[C@H](NC(C)=O)[C@@H](N)C1 [Oseltamivir Phosphate],1.28
7,CC[C@@H]1C(=O)OC[C@@H]1Cc1cncn1C [Pilocarpine HCl],0.73
8,CCCN(CCC)CCc1cccc2c1CC(=O)N2 [Ropinirole HCl],-0.81
9,O=C1NC(=O)C(c2ccccc2)(c2ccccc2)N1 [Phenytoin],-0.03
10,CCOC(=O)c1ccc(N)cc1 [Benzocaine],0.6
11,C=CCCCCCCCCC(=O)[O-].C=CCCCCCCCCC(=O)[O-].[Zn+2] [Zinc Undecylenate],2.41
12,CNCCCC1c2ccccc2C=Cc2ccccc21 [Protriptyline hydrochloride],-0.57
13,CC[C@@H]1/C=C(\C)C[C@H](C)C[C@H](OC)[C@H]2O[C@@](O)(C(=O)C(=O)N3CCCC[C@H]3C(=O)O[C@H](/C(C)=C/[C@@H]3CC[C@@H](O)[C@H](OC)C3)[C@H](C)[C@@H](O)CC1=O)[C@H](C)C[C@@H]2OC [Ascomycin (FK520)],-1.94
14,CCCc1cc(C(N)=S)ccn1 [Protionamide],0.19
15,CC[C@H](C)C(=O)O[C@H]1C[C@H](O)C=C2C=C[C@H](C)[C@H](CC[C@@H](O)C[C@@H](O)CC(=O)O)[C@H]21 [Pravastatin sodium],-0.86
16,CCc1c2c(nc3ccc(OC(=O)N4CCC(N5CCCCC5)CC4)cc13)-c1cc3c(c(=O)n1C2)COC(=O)[C@]3(O)CC [Irinotecan HCl Trihydrate],-0.17
17,OC(CCN1CCCCC1)(c1ccccc1)C1CCCCC1 (stereo not given) [Trihexyphenidyl hydrochloride],-0.03
18,CC1=C(C(=O)O)N2C(=O)[C@@H](NC(=O)[C@H](N)c3ccccc3)[C@H]2SC1 [Cephalexin],-0.14
19,CS(=O)(=O)c1ccc([C@@H](O)[C@@H](CF)NC(=O)C(Cl)Cl)cc1 [Florfenicol],0.5
20,N=C(N)NC(=O)c1nc(Cl)c(N)nc1N [Amiloride HCl],-0.41
